PubChem BioAssay (NCI)
Where “and” joins values, the source holds several entries; their conditions need not be identical. Equal entries are not always repeated. The panel holds about 83,000 compounds, 20% with a hit somewhere; the sample as a whole holds those more often.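 The endpoint reported here, percent growth, reads 100 for growth as untreated, 0 for no net growth and -100 for all cells dead.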 Values without a mark were called inactive. Calls of active or inactive are those of the source. How the source made its calls: active means growth percent below 10; inactive means the rest.

Assays:
Assay in all cases: NCI-60 one-dose screen, 48 h (100 = growth as untreated, 0 = no growth, -100 = all killed)
Settings in all cases: 10 µM unless noted
HCT-15 colon = tested on: HCT-15 colon
HT29 colon = tested on: HT29 colon
SNB-75 CNS = tested on: SNB-75 CNS
SNB-19 CNS = tested on: SNB-19 CNS
U251 CNS = tested on: U251 CNS
PC-3 prostate = tested on: PC-3 prostate
SK-MEL-5 melanoma = tested on: SK-MEL-5 melanoma
UACC-62 melanoma = tested on: UACC-62 melanoma
LOX IMVI melanoma = tested on: LOX IMVI melanoma
SK-MEL-28 melanoma = tested on: SK-MEL-28 melanoma
SK-MEL-2 melanoma = tested on: SK-MEL-2 melanoma
EKVX NSCLC = tested on: EKVX NSCLC
SN12C renal = tested on: SN12C renal
UO-31 renal = tested on: UO-31 renal
TK-10 renal = tested on: TK-10 renal
ACHN renal = tested on: ACHN renal
CAKI-1 renal = tested on: CAKI-1 renal
A498 renal = tested on: A498 renal
CCRF-CEM leukemia = tested on: CCRF-CEM leukemia
MOLT-4 leukemia = tested on: MOLT-4 leukemia

| Compound | growth (HCT-15 colon) | growth (HT29 colon) | growth (SNB-75 CNS) | growth (SNB-19 CNS) | growth (U251 CNS) | growth (PC-3 prostate) | growth (SK-MEL-5 melanoma) | growth (UACC-62 melanoma) | growth (LOX IMVI melanoma) | growth (SK-MEL-28 melanoma) | growth (SK-MEL-2 melanoma) | growth (EKVX NSCLC) | growth (SN12C renal) | growth (UO-31 renal) | growth (TK-10 renal) | growth (ACHN renal) | growth (CAKI-1 renal) | growth (A498 renal) | growth (CCRF-CEM leukemia) | growth (MOLT-4 leukemia) |
| --- | --- | --- | --- | --- | --- | --- | --- | --- | --- | --- | --- | --- | --- | --- | --- | --- | --- | --- | --- | --- |
| COc1cc(NC(=O)C(C)C)ccc1C(=O)NC(=S)Nc1ccc(S(N)(=O)=O)cc1 | 108% | 101% | 95.5% | 80.8% | 72% | 115% | 114% | 96.2% | 102% | 114% | 97.4% | 102% | 100% | 89.7% | 94.6% | 103% | 96.7% | 150% | 97.5% | 118% |
| COc1ccc2[nH]c(O)c(N=Nc3nc(-c4ccc(Br)cc4)cs3)c2c1 | 2.5% (active) | 12.8% | -41.4% (active) | 36.4% | -39.5% (active) | 21% | 35.1% | 18.7% | 4.53% (active) | 15.4% | 21.1% | 6.08% (active) | -46.4% (active) | 0.841% (active) | 33.4% | -64.2% (active) | 2.6% (active) | -78% (active) | 14.7% | -17.7% (active) |
| COc1ccc(NC(=O)N/N=C/c2c[nH]c3ccccc23)cc1 | 26.2% | 2.49% (active) | 19.6% | 47.3% | 28.3% | 48.7% | 20.5% | 25.5% | 28% | 67.9% | -10.7% (active) | 43.1% | 34.4% | 40.3% | 74.4% | 51.1% | 44% | 85.5% | 21% | 20.5% |
| COc1ccc2[nH]cc(-c3cc4nc(-c5cn(C)c6ncc(Br)cc56)cc(N)n4n3)c2c1 | -70.5% (active) | -76.1% (active) | -56.9% (active) | -29.4% (active) | -76.1% (active) | -39.5% (active) | -88.3% (active) | -82.5% (active) | -97.9% (active) | -92.4% (active) | -34.7% (active) | -82.7% (active) | -83.2% (active) | -69.1% (active) | -42.5% (active) | -97.6% (active) | -86.1% (active) | -51% (active) | -31% (active) | -27.5% (active) |
| Nc1cccc(-n2c(COc3ccc(I)cc3)nc3ccccc32)c1 | 74.6% and 104% | 78.7% and 114% | 52.9% and 91.4% | 93.5% and 98.6% | 84.8% and 101% | 63.9% and 104% | 60% and 99.8% | 57.6% and 92.2% | 80% and 101% | 98.9% and 98.7% | 82.5% and 105% | 70.4% and 102% | 90.2% and 103% | 43.6% and 81.3% | 112% and 98.6% | 81.9% and 103% | 56.8% and 97.2% | 112% and 132% | 82.8% and 99.3% | 71.5% and 99.8% |
| COc1ccc2c(c1)c(-c1cc(N)n3nc(-c4c[nH]c5ccccc45)cc3n1)cn2C | -69.8% (active) | -71.7% (active) | -24.8% (active) | -57.1% (active) | -87.8% (active) | 1.08% (active) | -94.8% (active) | -92% (active) | -86.1% (active) | -94.6% (active) | -65.4% (active) | -79.6% (active) | -81% (active) | -71.1% (active) | -92.5% (active) | -79.6% (active) | -70.2% (active) | -57.8% (active) | -25.1% (active) | -1.51% (active) |
| N#CC1=C(c2cccs2)Nc2c(c(-c3ccccc3)nn2-c2ccccc2)C12C(=O)Nc1ccc(Cl)cc12 (stereo not given) | 10.5% | 14.4% | 36.9% | 13.4% | 16.2% | 12.8% | 25.1% | 15.4% | 25.8% | 41.8% | 22.8% | 13.3% | 33.8% | 12.7% | 31.5% | 12.6% | 23.3% | 88.8% | 13.7% | 19.3% |
